# PubChem BioAssay (NCATS)
# “And” between values parts separate entries of the source, which are not always exact repeats. Equal entries are not always repeated. Results filed as inconclusive are left out. A call without a number means that no potency is given here. The source made the active and inactive calls. Calls come from the whole dose curve.
# Assay: Cytotoxicity counterscreen for inhibitors of SARS-CoV-2 cell entry (AID 1645845); note: nearly all actives have a fitted effect of over 50% in size
# Conditions: cell viability (SARS-CoV-2 entry assay cells); series mostly up to 57.1 µM
# How it was run: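 Expi293F/hACE2 cells seeded overnight; cpd pin-transferred in DMSO, 1 h preincubation, + media, 48 h 37 C 5% CO2; ATPLite 1step luminescence; normalized to cells and no cells.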
row,Structure (SMILES),Potency
1,O=C(CCCN1CCN(c2ccc(F)cc2)CC1)NC1c2ccccc2CSc2ccccc21 (stereo unspecified),inactive
2,COC(=O)Nc1nc2ccc(S(=O)c3ccccc3)cc2[nH]1 (stereo unspecified),inactive
3,O=C1NC2CCCCN2C12CCN(CCCN1c3ccccc3CCc3ccc(Cl)cc31)CC2 (stereo unspecified),inactive
4,O=C(Nc1ccccc1)OCC(CN1CCCCC1)OC(=O)Nc1ccccc1 (stereo unspecified),inactive
5,CC(=O)c1ccc2c(c1)N(CCCN1CCC(CCO)CC1)c1ccccc1S2,inactive
6,CC(C(O)c1ccccc1)N(C)CCOC(c1ccccc1)c1ccccc1 (stereo unspecified),inactive
7,C[C@@H]1CC[C@H]2[C@@H](C)C(=O)O[C@@H]3O[C@@]4(C)CC[C@@H]1[C@]32OO4,inactive
8,COCCOC(=O)C1=C(C)NC(C)=C(C(=O)OC/C=C/c2ccccc2)C1c1cccc([N+](=O)[O-])c1 (stereo unspecified),inactive
9,COP(=O)(OC)C(O)C(Cl)(Cl)Cl (stereo unspecified),inactive
10,CCCOc1ccc2nc(NC(=O)OC)[nH]c2c1,inactive
11,CC1=CC(=O)c2ccccc2C1=O,inactive

# Assay: Primary qHTS to identify inhibitors of SARS-CoV-2 cell entry (AID 1645846); note: nearly all actives have a fitted effect of over 45% in size; note: potency is the fitted concentration of half-maximal effect
# Conditions: SARS-CoV-2 pseudovirus cell entry assay, luminescence; activity change, negative = inhibition: at 57.1 µM (top of the series) unless noted; series mostly up to 57.1 µM
# How it was run: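 HEK293 cells stably expressing human ACE2, pre-treated 1 h with compound, then infected with MLV particles pseudotyped with Wuhan-Hu-1 spike (C-terminal 19-aa truncation). Luciferase luminescence after 48 h at 37 °C, normalised to spike PP and bald PP.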
Structure (SMILES),"activity change, negative = inhibition",Potency
Cc1ccc(O)cc1,-24.6%,
NC(CSCC(=O)O)C(=O)O (stereo unspecified),0.853%,
CCN(CC)C(=O)c1cccc(C)c1,,inactive
N/C(=N\N=C\c1ccc(Cl)cc1)N/N=C/c1ccc(Cl)cc1,-80.5%,
O=C(O)CCC(=O)Nc1ccc(S(=O)(=O)Nc2nccs2)cc1,,inactive
N[C@H](Cc1c[nH]c2ccccc12)C(=O)O,,inactive
CC(C)(C)C(=O)C(Oc1ccc(Cl)cc1)n1ccnc1 (stereo unspecified),,20 µM (active)
CCOc1ccc(C(=O)OCCN(CC)CC)cc1,-1.6%,
CN(C)c1ccc(C(=C2C=CC(=[N+](C)C)C=C2)c2ccc(N(C)C)cc2)cc1,,2.24 µM (active) and 2.51 µM (active)
NC1(c2ccc(-c3nc4ccn5c(=O)[nH]nc5c4cc3-c3ccccc3)cc2)CCC1,,8.91 µM (active)
Nc1ccc2cc3ccc(N)cc3nc2c1,,7.94 µM (active)
COc1cccc2c1C(=O)c1c(O)c3c(c(O)c1C2=O)C[C@@](O)(C(C)=O)C[C@@H]3O[C@H]1C[C@H](N)[C@H](O)[C@H](C)O1,-92.1% and -98%,
COc1ccc(CCN2CCC(Nc3nc4ccccc4n3Cc3ccc(F)cc3)CC2)cc1,,10 µM (active)
O=c1c(-c2ccccc2)c1-c1ccccc1,,31.6 µM (active)
NS(=O)(=O)c1ccc(N2CCCCS2(=O)=O)cc1,,inactive
CCN(CCCCOC(=O)c1ccc(OC)c(OC)c1)C(C)Cc1ccc(OC)cc1 (stereo unspecified),,14.1 µM (active)
Cc1cc(C2CCCCC2)n(O)c(=O)c1,,17.8 µM (active)
O=C(CCCCCCCCC#CI)Oc1ccccc1,1.58%,
C[C@@H]1CC[C@H]2[C@@H](C)C(=O)O[C@@H]3O[C@@]4(C)CC[C@@H]1[C@]32OO4,-32%,
COC(=O)C1=C(C)NC(C)=C(C(=O)OCCCN2CCC(c3ccccc3)(c3ccccc3)CC2)C1c1cccc([N+](=O)[O-])c1 (stereo unspecified),,8.91 µM (active)
Nc1nc2ncc(CNc3ccc(C(=O)N[C@@H](CCC(=O)O)C(=O)O)cc3)nc2c(=O)[nH]1,,inactive
CC1=C(CC(=O)O)c2cc(F)ccc2/C1=C\c1ccc(S(C)=O)cc1 (stereo unspecified),,inactive
CCCCc1ccc2nc(NC(=O)OC)[nH]c2c1,-63.3%,
COP(=O)(OC)C(O)C(Cl)(Cl)Cl (stereo unspecified),-13.6%,
CCOc1ccc(NC(C)=O)cc1,,inactive
CCN1CCN(c2cc(-c3ccc(F)cc3)c3c(n2)CCCCCC3)CC1,,inactive
C/C=C/c1ccc(OC)cc1,,inactive
CC(=O)N(CC(O)CN(C(C)=O)c1c(I)c(C(=O)NCC(O)CO)c(I)c(C(=O)NCC(O)CO)c1I)c1c(I)c(C(=O)NCC(O)CO)c(I)c(C(=O)NCC(O)CO)c1I (stereo unspecified),,inactive
O=C(Nc1ccc([N+](=O)[O-])cc1Cl)c1cc(Cl)ccc1O,,2.51 µM (active) and 8.91 µM (active)
C1CCC(C(CC2CCCCN2)C2CCCCC2)CC1 (stereo unspecified),,12.6 µM (active) and 17.8 µM (active)
